Results reported in PubChem BioAssay AID2535 (National Center for Advancing Translational Sciences (NCATS), 2010).
Calls of active or inactive are those of the source. The call rests on the fitted dose curve; in most records, active means well fitted curve in the direction sought with a large enough effect; inconclusive means small, poorly fitted or top-dose-only effect, or effect the other way, or another doubt; inactive means no such curve, though single readings can be large or run the other way.

Target: Pyruvate kinase PKLR (Homo sapiens) (UniProt P30613)
Sequence (P30613 whole entry, looked up): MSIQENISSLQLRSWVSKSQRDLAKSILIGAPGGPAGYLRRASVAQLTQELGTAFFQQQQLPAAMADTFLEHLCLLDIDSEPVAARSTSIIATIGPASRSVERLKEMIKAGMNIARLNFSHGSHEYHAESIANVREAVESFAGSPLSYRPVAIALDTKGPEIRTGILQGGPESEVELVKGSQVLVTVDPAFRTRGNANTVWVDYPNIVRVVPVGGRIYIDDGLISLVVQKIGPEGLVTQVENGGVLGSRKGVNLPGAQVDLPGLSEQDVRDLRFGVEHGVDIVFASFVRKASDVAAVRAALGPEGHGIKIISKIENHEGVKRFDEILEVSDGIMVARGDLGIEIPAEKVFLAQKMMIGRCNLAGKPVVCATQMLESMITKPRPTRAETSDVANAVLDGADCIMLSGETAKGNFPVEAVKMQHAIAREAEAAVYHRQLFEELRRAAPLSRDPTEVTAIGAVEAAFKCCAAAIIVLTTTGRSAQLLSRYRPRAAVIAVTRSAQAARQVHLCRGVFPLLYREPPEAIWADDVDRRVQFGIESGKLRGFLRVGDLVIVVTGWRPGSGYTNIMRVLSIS
Assay: Secondary Concentration-Response Assay for Activators of Human Liver Pyruvate Kinase: for Probe SAR
Details: purified hPK-L, ATP production, Kinase-Glo luminescence; series mostly up to 58.3 µM
Excerpt: NIH Chemical Genomics Center [NCGC]
Matthew G. Vander Heiden, M.D., Ph.D. [Harvard Medical School, 77 Avenue Louis Pasteur, Boston, MA 02115]
Human pyruvate kinase liver (hPK-L) enzyme was supplied as a highly purified (>95% pure) preparation from Harvard Medical School and assayed for its ability to generate ATP from ADP using phosphoenolpyruvate (PEP) as a substrate. ATP generation was detected in a coupled reaction by luciferase-mediated luminescence, an ATP-dependent process. Pyruvate kinase substrates, PEP and ADP, were present in the assay at Km and approximately 10-fold below Km respectively. The enzyme was assayed at an intermediate level of activity to screen for both inhibitors and activators.
NCGC Assay Protocol Summary for L-isoform:
Three uL of substrate mix (at r.t.) in assay buffer (50 mM Imidazole pH7.2, 50 mM KCl, 7 mM MgCl2, 0.01% Tween 20, 0.05% BSA) was dispensed into white solid bottom 1,536 well microtiter plates so that the final concentrations of substrates in the assay were 0.1 mM ADP and 0.5 mM PEP. 23 nL of compound were delivered by a pin tool and 1 uL of enzyme mix (final concentration of 0.1 nM) in assay buffer (4 degree Celsius) was added. Plates were incubated at room temperature for 1 hour. Two uL of detection mix (Kinase-Glo, Promega; at 4 degree Celsius protected from light) was added and luminescence read by a ViewLux (Perkin Elmer) at 1 second exposure/plate. Data were normalized to the uninhibited (row 31). Additionally, a no enzyme and 5-fold enzyme control was dispensed in row 32, split equally between the two conditions.

outcome, inactive:
COc1ccc(-c2nc3ccccn3c2Nc2ccccc2C)cc1
Cc1ccc(NS(=O)(=O)c2ccc3c(c2)CCO3)cc1C
CSc1cc2c(s1)c1cnn(Cc3cccc(O)c3)c(=O)c1n2C
O=C1CCc2cc(S(=O)(=O)Nc3ccccc3F)ccc2N1
Cc1ccc(NS(=O)(=O)c2cc3c(cc2/C=C/c2ccccc2)NC(=O)CO3)cc1C
Cc1cc(C)n2c(Nc3ccccc3)c(-c3ccc(C)o3)nc2n1
Cc1ccc(NS(=O)(=O)c2cc3c(cc2N(C)C)CCC(=O)N3)cc1C
O=C1CCc2cc(S(=O)(=O)Nc3cccc(B(O)O)c3)ccc2N1
Cc1ccc(NS(=O)(=O)c2cc3c(cc2Br)NC(=O)CO3)cc1C
O=C1CCc2cc([S+](=O)([O-])NC3CCOCC3)ccc2N1
Cc1ccc(NS(=O)(=O)c2cc3c(cc2N(C)C)NC(=O)CC3)cc1C
COc1ccc(N2C(=O)c3ccccc3C2=O)cc1
O=C1c2ccccc2C(=O)N1c1ncccc1O
Cc1ccc(N(C)S(=O)(=O)c2ccc3c(c2)CCC(=O)N3)cc1C
Cc1ccc(NS(=O)(=O)c2ccc3c(c2)N(C)C(=O)CO3)cc1C
COc1cccc(N2C(=O)c3ccccc3C2=O)n1
Cc1ccc(OC2=NS(=O)(=O)c3ccccc32)cc1
COc1ccccc1NS(=O)(=O)c1ccc2c(c1)CCC(=O)N2
COc1ccccc1N1C(=O)c2ccccc2C1=O
Cc1ccc(NS(=O)(=O)c2ccc3c(c2)CC(=O)N3C)cc1C
O=S1(=O)N=C(Oc2cccc(Cl)c2)c2ccccc21
Cc1ccc(NS(=O)(=O)c2cccc(C(=O)O)c2)cc1C
O=C1CCc2cc(S(=O)(=O)Nc3ccc4ccccc4c3)ccc2N1
Cc1ccc(N[S+](=O)([O-])c2cc3c(cc2CCc2ccccc2)NC(=O)CO3)cc1C
O=C1c2ccccc2C(=O)N1c1ccccc1O
Cc1ccn2c(NCc3ccco3)c(-c3ccccc3)nc2c1
O=C1c2ccccc2C(=O)N1c1nccs1
Cc1cc(NS(=O)(=O)c2ccc3c(c2)CCC(=O)N3)ccc1F
O=C1CCc2cc(S(=O)(=O)Nc3cccc(Br)c3)ccc2N1
COc1cccc(Cn2ncc3c4sc(S(C)=O)cc4n(C)c3c2=O)c1 (stereo not given)
Cc1ccc(NS(=O)(=O)c2ccc3c(c2)CC(=O)N3)cc1C
Cc1ccc(NS(=O)(=O)c2ccc3c(c2)N(C)CCO3)cc1C
O=C1CCc2cc(S(=O)(=O)Nc3ccc(Cl)c(Cl)c3)ccc2N1
O=C1c2ccccc2C(=O)N1c1cncc2ccccc12
O=C1c2ccccc2C(=O)N1c1cccc2ncccc12
CNc1cc2c(cc1S(=O)(=O)Nc1ccc(C)c(C)c1)CCC(=O)N2
O=C1c2ccccc2C(=O)N1C1CCCCC1
Cc1ccc(NS(=O)(=O)c2cc3c(cc2-c2cn[nH]c2)NC(=O)CO3)cc1C
CC(=O)N1c2ccc(S(=O)(=O)Nc3ccc(C)c(C)c3)cc2CC1C (stereo not given)
O=S(=O)(c1ccc2c(c1)OCCO2)N1CCN(S(=O)(=O)c2c(F)cccc2F)CC1
